# Records with an inconclusive call do not appear. Calls of active or inactive are those of the source. Calls come from the whole dose curve; as a rule, active = well fitted activation curve with a large enough effect; inconclusive = small, poorly fitted or top-dose-only effect; inactive = no such curve, though single readings can be large or run the other way.
# Biological target: Cellular tumor antigen p53 (Homo sapiens) (UniProt P04637)
# Test: Primary qHTS for small molecule compounds that upregulate eGFP-tagged delta133p53alpha (in N-terminal) cells. (AID 2060322); note: nearly all actives have a fitted effect of over 75% in size;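 for activation: cells pre-induced with doxycycline then dosed without doxycycline; series mostly up to about 56 µM; 0% = DMSO vehicle and 100% = reference activator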
# Conditions: NCI-H358 eGFP-delta133p53alpha fluorescence, 24 h; activation: active compounds read high
# Procedure, shortened: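 NCI-H358 cells pre-induced 24 h with 10 ng/ml doxycycline for eGFP-delta133p53alpha, plated dox-free and exposed 24 h at 37C to titrated compounds. Fixed, Hoechst-stained; gated GFP peak intensity by laser scanning cytometry, normalized to DMSO (0%) and 57.5 uM 5-azacytidine (100%).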
# Potency is the fitted concentration of half-maximal effect.
# Sequence of Cellular tumor antigen p53 (Homo sapiens) (P04637 whole entry, looked up): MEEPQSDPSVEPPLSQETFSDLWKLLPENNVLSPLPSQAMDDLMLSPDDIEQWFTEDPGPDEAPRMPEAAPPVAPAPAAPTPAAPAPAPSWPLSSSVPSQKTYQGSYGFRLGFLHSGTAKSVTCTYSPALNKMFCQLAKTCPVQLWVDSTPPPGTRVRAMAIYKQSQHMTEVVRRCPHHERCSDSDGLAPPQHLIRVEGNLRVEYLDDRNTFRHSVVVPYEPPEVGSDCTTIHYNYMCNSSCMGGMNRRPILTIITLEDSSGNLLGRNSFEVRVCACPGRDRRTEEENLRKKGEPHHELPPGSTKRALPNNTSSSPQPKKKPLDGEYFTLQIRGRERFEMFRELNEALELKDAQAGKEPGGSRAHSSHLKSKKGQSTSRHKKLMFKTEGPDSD
SMILES,activation,Potency
NCCC(O)(P(=O)(O)O)P(=O)(O)O,-6.21% (inactive),–
CNC(=O)[C@H](CC1=CN=C2C=CCC=C12)NC(=O)[C@@H](CC(=O)NO)CC(C)C,3.1% (inactive),–
OC(CCN1CCCC1)(c1ccccc1)C1CCCCC1 (stereo not given),20.1% (inactive),–
Cc1cc(C=c2sc3nc4ccccc4n3c2=O)c(C)n1-c1ccccc1,-10.2% (inactive),–
Cc1c(Cn2ccnc2)c2ccccc2n1CCC(=O)O,-8.47% (inactive),–
NC(=O)N[C@@H](CCC(=O)O)C(=O)O,-5.02% (inactive),–
CNCC[C@@H](Oc1ccccc1C)c1ccccc1,-17.6% (inactive),–
O=C(Nc1ncc(SCCN2CCCC2)s1)[C@]1(c2ccc(S(=O)(=O)C3CC3)cc2)C[C@@H]1C1CCCCC1,26.3% (inactive),–
Cc1c(C(C)C)c(=O)n(-c2ccccc2)n1C,-13.4% (inactive),–
Oc1ccc(C(O)CNCCCCCCNCC(O)c2ccc(O)c(O)c2)cc1O (stereo not given),2.82% (inactive),–
CCCCCCOC(=O)N=C(N)c1ccc(NCc2nc3cc(C(=O)N(CCC(=O)OCC)c4ccccn4)ccc3n2C)cc1,20.7% (inactive),–
COc1ccc2cc1Oc1cc3c(cc1OC)CC[N+](C)(C)[C@H]3Cc1ccc(cc1)Oc1c(OC)c(OC)cc3c1[C@@H](C2)[N+](C)(C)CC3,13% (inactive),–
CNCc1ccccc1,6.21% (inactive),–
CCN1CCCC1CN (stereo not given),3.35% (inactive),–
CC(C)C[C@@H](N)C(=O)O,-14.2% (inactive),–
CC(C)(O)[C@H]1CC[C@@](C)([C@H]2[C@@H](O)C[C@@]3(C)[C@@H]4C[C@H](O[C@@H]5O[C@H](CO)[C@@H](O)[C@H](O)[C@@H]5O)[C@H]5C(C)(C)[C@@H](O[C@@H]6OC[C@@H](O)[C@H](O)[C@@H]6O)CC[C@@]56C[C@@]46CC[C@]23C)O1,10.3% (inactive),–
CCOC(=O)C(=O)CCc1ccccc1,10% (inactive),–
CCOC(=O)/C=C(C)/C=C/C=C(C)/C=C/c1c(C)cc(OC)c(C)c1C,9.6% (inactive),–
COc1cc2c(cc1O)CCC1C2CC[C@@]2(C)C1CC[C@@H]2O (stereo not given in full),27.6% (inactive),–
Cc1c(C(=O)O)c(O)cc2c1C(=O)c1c(O)c([C@@H]3O[C@H](CO)[C@@H](O)[C@H](O)[C@H]3O)c(O)c(O)c1C2=O,-4.18% (inactive),–

SMILES,activation,Potency
CCN1CCN(C(=O)N[C@H](C(=O)N[C@@H]2C(=O)N3C(C(=O)O)=C(CSc4nnnn4C)CS[C@@H]23)c2ccc(O)cc2)C(=O)C1=O,19.4% (inactive),–
COC(=O)c1cc(Cl)ccc1NS(=O)(=O)C(F)(F)F,8.47% (inactive),–
Nc1ccc2c(c1)CN1C(=O)c3ccccc3C1=N2,–,60.1 nM (active)
O=C1C(CCS(=O)c2ccccc2)C(=O)N(c2ccccc2)N1c1ccccc1 (stereo not given),15.1% (inactive),–
Nc1c(C(=O)Nc2ccc(F)cc2)sc2nc(-c3cccs3)cc(C(F)(F)F)c12,–,1530 nM (active)
N[C@@H](Cc1cc(I)c(Oc2ccc(O)c(I)c2)c(I)c1)C(=O)O,-7.64% (inactive),–
CC(O)=C(C#N)C(=O)Nc1ccc(C(F)(F)F)cc1,11.7% (inactive),–
Cc1cn([C@@H]2O[C@H](CO)[C@@H](O)[C@H]2F)c(=O)[nH]c1=O,5.67% (inactive),–
CC1(C)SCCN(S(=O)(=O)c2ccc(OCC#CCO)cc2)[C@@H]1C(=O)NO,9.74% (inactive),–
O=C1C(Cl)=C(N2CCOCC2)C(=O)N1c1ccc(Cl)c(Cl)c1,-1% (inactive),–
Cc1cc(Nc2cc(N3CCN(C)CC3)nc(C=Cc3ccccc3)n2)n[nH]1,51.8% (inactive),–
CCC(=O)O[C@]1(C(=O)CO)CC[C@H]2[C@@H]3CCC4=CC(=O)CC[C@]4(C)[C@@H]3CC[C@@]21C,38% (inactive),–
C=CCn1c(=O)n([C@@H]2O[C@H](CO)[C@@H](O)[C@H]2O)c2nc(N)[nH]c(=O)c21,-0.565% (inactive),–
Cc1ccc(S(=O)(=O)NC(=O)NC2CCCCCCC2)cc1,-3.95% (inactive),–
O=C1CC2(CCCC2)CC(=O)N1CCNCC1COc2ccccc2O1 (stereo not given),-5.86% (inactive),–
CC(=O)N1CCN(c2ccc(OCc3nn(C)c(C)c3-c3cccc4c(CCCOc5cccc6ccccc56)c(C(=O)O)n(Cc5cccnc5)c34)cc2)CC1,22.3% (inactive),–
NC(=O)c1ncn([C@@H]2O[C@H](CO)[C@@H](O)[C@@H]2O)c1O,-3.98% (inactive),–
CCN(CC)C(=O)N1CCN(C)CC1,-2.51% (inactive),–
Cc1cc(O)c(C(C)C)cc1Cl,-0.565% (inactive),–
CC1(C)O[C@@H]2[C@@H](CO[C@@]3(COS(N)(=O)=O)OC(C)(C)O[C@@H]23)O1,-2.51% (inactive),–
